Holding throughout (experiment): DAPPL (digital affinity profiling via proximity ligation, sequencing); 10 mM Tris-HCl pH 7.5, 50 mM NaCl, 1 mM DTT, 4% glycerol, room temperature, 30 min; GST-TFs on glutathione beads, 16-mer random dsDNA library, 0.1% formaldehyde crosslink after washing; high values mean tight binding
One test concerns the target T1, FLI1 (Homo sapiens, UniProt Q01543 1-452).
T1 sequence: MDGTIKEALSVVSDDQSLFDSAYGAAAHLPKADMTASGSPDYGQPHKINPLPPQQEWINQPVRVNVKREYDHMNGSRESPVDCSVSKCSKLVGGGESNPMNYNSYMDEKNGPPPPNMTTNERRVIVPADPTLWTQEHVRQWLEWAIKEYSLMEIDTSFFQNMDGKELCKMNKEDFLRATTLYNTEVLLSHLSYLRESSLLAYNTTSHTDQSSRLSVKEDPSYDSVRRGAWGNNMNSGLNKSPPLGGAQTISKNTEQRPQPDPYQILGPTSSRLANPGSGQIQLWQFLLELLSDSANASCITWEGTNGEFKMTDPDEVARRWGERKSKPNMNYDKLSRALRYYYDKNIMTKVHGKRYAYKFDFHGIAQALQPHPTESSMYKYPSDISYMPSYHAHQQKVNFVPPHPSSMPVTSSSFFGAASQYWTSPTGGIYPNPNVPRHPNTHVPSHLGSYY
Conditions: protein: recombinant; tags: N-terminal GST; dsDNA, one strand shown. The gist of the method:
(§1)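 Binding signal is given per hexamer as its read frequency for a factor divided by its frequency in the tag-only sample. GST-fused human transcription factors were expressed in yeast, captured on glutathione beads, barcoded with DNA and pooled with that sample, then incubated with 200 nmole of a 16-mer random double-stranded DNA library in Tris/NaCl/DTT/glycerol buffer for 30 min at room temperature. The pools were then washed, crosslinked, proximity-ligated, amplified by PCR and sequenced on an Illumina NextSeq500.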

Another test addresses T2, ELK1 (Homo sapiens, UniProt P19419 1-428).
T2 sequence: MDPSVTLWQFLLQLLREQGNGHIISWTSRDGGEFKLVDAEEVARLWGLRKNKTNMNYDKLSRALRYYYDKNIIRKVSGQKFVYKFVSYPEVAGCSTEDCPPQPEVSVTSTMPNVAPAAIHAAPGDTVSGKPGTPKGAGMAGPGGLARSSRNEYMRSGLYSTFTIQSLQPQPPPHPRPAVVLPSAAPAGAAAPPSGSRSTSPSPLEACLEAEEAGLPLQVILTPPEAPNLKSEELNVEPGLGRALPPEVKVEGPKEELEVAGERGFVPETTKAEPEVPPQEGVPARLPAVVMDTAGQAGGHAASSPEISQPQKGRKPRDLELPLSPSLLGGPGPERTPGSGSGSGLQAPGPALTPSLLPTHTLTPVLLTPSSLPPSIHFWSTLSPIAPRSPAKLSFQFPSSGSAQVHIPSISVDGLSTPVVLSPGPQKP
As to conditions: protein: recombinant; tags: N-terminal GST; dsDNA, one strand shown. The gist of the method:
as §1

For the next test, the target named is T3, GABPA (Homo sapiens, UniProt Q06546 1-454).
T3 sequence: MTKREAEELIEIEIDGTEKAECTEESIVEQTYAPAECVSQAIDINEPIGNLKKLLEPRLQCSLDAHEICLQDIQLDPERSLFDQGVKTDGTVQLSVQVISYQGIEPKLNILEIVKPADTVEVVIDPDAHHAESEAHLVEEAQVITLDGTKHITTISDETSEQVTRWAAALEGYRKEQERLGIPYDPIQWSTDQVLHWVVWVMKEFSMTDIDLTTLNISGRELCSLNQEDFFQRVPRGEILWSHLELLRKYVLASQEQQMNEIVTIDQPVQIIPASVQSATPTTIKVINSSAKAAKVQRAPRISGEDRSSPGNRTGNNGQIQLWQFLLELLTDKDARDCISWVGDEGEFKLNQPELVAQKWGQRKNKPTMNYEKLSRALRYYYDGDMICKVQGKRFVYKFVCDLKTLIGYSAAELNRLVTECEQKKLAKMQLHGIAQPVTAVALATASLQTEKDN
As to conditions: protein: recombinant; tags: N-terminal GST; dsDNA, one strand shown. The method, boiled down:
as §1

The next test has as its target T4, ERG (Homo sapiens, UniProt P11308 1-479).
T4 sequence: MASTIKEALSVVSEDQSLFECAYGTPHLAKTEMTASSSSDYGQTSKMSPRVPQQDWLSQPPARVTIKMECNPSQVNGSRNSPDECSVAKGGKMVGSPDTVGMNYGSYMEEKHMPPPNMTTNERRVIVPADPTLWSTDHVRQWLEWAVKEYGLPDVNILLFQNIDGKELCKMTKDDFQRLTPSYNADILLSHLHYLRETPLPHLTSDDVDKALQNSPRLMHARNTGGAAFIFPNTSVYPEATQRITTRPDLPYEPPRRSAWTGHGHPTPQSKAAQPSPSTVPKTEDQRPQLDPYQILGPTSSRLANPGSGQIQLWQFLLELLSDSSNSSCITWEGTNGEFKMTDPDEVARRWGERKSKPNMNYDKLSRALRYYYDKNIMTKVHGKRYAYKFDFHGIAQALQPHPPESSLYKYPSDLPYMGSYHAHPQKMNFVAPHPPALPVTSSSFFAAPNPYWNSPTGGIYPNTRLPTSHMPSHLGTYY
As to conditions: protein: recombinant; tags: N-terminal GST; dsDNA, one strand shown. The method, boiled down:
as §1

For the next test, the target named is ELF1 (Homo sapiens, UniProt P32519 1-619). As to conditions: protein: recombinant; tags: N-terminal GST; dsDNA, one strand shown. The method, boiled down:
as §1

The target in the next test is T5, EHF (Homo sapiens, UniProt Q9NZC4 1-300).
T5 sequence: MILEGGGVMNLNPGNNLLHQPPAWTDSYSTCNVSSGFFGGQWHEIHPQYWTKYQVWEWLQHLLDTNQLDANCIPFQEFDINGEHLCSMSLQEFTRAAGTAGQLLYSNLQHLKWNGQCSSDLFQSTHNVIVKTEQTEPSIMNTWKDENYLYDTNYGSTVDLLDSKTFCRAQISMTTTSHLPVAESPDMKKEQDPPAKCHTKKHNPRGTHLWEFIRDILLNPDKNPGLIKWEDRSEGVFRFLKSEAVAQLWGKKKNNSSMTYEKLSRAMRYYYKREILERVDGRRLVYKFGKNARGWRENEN
As to conditions: protein: recombinant; tags: N-terminal GST; dsDNA, one strand shown. The method, boiled down:
as §1

The next test concerns the target SPI1 (Homo sapiens, UniProt P17947 1-270). Conditions: protein: recombinant; tags: N-terminal GST; dsDNA, one strand shown. The method, boiled down: as §1
The target of a further test is SPIB (Homo sapiens, UniProt Q01892 1-262). As to conditions: protein: recombinant; tags: N-terminal GST; dsDNA, one strand shown. The method, boiled down: as §1
Chain of SPIB (Q01892 whole entry): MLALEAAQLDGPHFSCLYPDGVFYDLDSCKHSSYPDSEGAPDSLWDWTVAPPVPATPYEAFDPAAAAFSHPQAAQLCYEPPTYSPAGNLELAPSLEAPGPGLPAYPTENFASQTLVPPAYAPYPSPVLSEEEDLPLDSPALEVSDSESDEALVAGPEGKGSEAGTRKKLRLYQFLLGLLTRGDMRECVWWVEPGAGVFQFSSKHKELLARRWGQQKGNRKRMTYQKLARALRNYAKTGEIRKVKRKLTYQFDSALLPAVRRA
A further test addresses T6, ELK3 (Homo sapiens, UniProt P41970 1-407).
T6 sequence: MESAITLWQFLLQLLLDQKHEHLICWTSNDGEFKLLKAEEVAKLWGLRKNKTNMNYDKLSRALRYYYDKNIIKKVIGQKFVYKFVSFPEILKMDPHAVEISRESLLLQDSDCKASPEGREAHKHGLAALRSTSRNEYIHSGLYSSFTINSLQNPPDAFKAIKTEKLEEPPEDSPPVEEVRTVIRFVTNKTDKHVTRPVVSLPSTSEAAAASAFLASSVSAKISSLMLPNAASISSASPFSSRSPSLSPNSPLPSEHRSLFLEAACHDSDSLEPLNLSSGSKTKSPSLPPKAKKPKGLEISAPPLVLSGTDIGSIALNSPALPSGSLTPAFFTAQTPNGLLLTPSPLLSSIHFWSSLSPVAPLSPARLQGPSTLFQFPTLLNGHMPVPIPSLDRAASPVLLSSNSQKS
Conditions: protein: recombinant; tags: N-terminal GST; dsDNA, one strand shown. The gist of the method:
as §1

The next test addresses T7, FEV (Homo sapiens, UniProt Q99581 1-238).
T7 sequence: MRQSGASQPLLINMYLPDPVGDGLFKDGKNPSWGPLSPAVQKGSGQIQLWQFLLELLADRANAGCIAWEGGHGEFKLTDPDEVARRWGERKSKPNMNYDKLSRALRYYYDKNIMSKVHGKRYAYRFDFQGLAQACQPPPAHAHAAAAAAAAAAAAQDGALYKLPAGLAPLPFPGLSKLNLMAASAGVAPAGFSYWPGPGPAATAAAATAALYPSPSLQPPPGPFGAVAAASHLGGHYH
Conditions: protein: recombinant; tags: N-terminal GST; dsDNA, one strand shown. The method, boiled down:
as §1

For the next test, the target named is ETV5 (Homo sapiens, UniProt P41161 1-510). As to conditions: protein: recombinant; tags: N-terminal GST; dsDNA, one strand shown. The gist of the method:
as §1

In the next test the target is HSF1 (Homo sapiens, UniProt Q00613 1-529). Conditions: protein: recombinant; tags: N-terminal GST; chain copies: 3; dsDNA, one strand shown. The gist of the method:
as §1

The target in another test is T8, SPIC (Homo sapiens, UniProt Q8N5J4 1-248).
T8 sequence: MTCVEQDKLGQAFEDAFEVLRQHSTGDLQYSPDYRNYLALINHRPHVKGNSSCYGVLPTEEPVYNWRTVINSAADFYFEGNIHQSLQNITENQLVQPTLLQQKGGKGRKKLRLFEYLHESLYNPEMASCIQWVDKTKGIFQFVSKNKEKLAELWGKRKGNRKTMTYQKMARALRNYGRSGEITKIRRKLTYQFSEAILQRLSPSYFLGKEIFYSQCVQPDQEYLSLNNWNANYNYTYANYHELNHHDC
As to conditions: protein: recombinant; tags: N-terminal GST; dsDNA, one strand shown. The method, boiled down:
as §1

Another test concerns the target ELF4 (Homo sapiens, UniProt Q99607 1-663). As to conditions: protein: recombinant; tags: N-terminal GST; dsDNA, one strand shown. The gist of the method: as §1
For the next test, the target named is T9, ELK4 (Homo sapiens, UniProt P28324-2 1-405).
T9 sequence: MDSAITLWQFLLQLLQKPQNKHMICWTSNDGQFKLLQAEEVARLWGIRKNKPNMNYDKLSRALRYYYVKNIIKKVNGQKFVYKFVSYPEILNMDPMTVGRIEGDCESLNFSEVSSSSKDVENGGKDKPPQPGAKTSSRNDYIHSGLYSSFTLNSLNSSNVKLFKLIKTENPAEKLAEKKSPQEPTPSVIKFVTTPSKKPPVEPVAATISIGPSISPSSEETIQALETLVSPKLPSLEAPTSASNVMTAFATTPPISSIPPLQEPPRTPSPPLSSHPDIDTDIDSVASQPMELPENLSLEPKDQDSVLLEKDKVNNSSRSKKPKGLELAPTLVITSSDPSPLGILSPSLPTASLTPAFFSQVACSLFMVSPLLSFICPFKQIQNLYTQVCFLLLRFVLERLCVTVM
Conditions: protein: recombinant; tags: N-terminal GST; dsDNA, one strand shown. The gist of the method: as §1

The target of the next test is T10, ETV2 (Homo sapiens, UniProt O00321 1-342).
T10 sequence: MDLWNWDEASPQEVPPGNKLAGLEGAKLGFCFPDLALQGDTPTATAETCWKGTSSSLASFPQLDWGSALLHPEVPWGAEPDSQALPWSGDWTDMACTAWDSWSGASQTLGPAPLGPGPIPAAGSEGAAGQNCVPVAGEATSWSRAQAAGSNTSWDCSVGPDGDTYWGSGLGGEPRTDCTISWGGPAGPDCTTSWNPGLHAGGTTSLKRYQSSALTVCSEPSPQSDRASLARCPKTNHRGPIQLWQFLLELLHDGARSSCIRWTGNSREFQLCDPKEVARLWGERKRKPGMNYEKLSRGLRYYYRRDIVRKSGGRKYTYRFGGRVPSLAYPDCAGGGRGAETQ
As to conditions: protein: recombinant; tags: N-terminal GST; dsDNA, one strand shown. The gist of the method:
as §1

Another test addresses T11, ELF3 (Homo sapiens, UniProt P78545 1-371).
T11 sequence: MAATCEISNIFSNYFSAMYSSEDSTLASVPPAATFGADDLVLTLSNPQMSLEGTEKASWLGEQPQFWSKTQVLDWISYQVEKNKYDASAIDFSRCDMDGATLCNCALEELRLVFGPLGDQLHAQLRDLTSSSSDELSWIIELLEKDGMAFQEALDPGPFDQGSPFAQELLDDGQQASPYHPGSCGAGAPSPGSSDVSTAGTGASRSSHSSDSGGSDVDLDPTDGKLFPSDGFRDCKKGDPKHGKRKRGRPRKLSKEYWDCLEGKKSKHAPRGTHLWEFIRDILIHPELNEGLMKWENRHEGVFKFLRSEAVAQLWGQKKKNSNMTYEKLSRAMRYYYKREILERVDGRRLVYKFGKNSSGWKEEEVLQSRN
As to conditions: protein: recombinant; tags: N-terminal GST; dsDNA, one strand shown. The method, boiled down:
as §1

The target of a further test is CRX (Homo sapiens, UniProt O43186 1-299). As to conditions: protein: recombinant; tags: N-terminal GST; dsDNA, one strand shown. The gist of the method: as §1
Chain of CRX (O43186 whole entry): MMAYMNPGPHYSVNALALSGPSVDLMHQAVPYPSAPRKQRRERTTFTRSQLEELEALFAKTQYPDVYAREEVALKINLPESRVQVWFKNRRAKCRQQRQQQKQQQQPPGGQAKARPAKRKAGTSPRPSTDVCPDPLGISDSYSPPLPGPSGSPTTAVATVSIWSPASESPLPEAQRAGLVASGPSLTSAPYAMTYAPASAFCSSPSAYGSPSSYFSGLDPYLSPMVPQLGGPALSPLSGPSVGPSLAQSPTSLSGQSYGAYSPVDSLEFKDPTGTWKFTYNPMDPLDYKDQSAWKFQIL
A further test concerns the target ETV1 (Homo sapiens, UniProt P50549 1-477). Conditions: protein: recombinant; tags: N-terminal GST; dsDNA, one strand shown. The gist of the method:
as §1

Chain of ELF1 (P32519 whole entry): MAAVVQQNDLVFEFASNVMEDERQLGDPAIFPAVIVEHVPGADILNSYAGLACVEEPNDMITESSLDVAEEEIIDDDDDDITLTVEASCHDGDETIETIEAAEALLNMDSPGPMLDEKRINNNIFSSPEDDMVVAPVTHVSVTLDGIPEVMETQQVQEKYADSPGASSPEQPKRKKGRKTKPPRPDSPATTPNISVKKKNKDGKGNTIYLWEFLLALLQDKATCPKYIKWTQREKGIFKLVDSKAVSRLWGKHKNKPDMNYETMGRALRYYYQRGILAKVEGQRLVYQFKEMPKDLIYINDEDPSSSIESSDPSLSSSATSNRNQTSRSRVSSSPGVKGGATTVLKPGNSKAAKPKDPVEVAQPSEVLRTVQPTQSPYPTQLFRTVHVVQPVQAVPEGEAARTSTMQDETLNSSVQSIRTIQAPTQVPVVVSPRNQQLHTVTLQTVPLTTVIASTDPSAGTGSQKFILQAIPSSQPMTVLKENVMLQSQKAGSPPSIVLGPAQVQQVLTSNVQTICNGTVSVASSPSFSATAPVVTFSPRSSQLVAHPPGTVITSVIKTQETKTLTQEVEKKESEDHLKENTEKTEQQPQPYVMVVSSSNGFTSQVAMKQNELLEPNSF
Chain of ETV5 (P41161 whole entry): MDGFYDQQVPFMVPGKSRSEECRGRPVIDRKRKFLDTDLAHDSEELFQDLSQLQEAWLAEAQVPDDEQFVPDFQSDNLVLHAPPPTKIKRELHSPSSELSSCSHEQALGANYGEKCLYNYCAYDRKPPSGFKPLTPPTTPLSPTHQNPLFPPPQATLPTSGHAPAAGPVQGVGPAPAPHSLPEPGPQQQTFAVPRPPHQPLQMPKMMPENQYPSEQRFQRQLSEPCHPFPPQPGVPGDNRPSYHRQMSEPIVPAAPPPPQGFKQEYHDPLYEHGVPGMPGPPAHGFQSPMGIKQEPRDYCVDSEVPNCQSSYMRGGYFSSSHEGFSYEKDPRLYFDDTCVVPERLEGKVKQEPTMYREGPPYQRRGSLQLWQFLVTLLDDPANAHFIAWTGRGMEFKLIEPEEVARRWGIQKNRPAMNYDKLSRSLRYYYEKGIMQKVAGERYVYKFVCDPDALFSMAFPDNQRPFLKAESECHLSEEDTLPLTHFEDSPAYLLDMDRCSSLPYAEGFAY
Chain of HSF1 (Q00613 whole entry): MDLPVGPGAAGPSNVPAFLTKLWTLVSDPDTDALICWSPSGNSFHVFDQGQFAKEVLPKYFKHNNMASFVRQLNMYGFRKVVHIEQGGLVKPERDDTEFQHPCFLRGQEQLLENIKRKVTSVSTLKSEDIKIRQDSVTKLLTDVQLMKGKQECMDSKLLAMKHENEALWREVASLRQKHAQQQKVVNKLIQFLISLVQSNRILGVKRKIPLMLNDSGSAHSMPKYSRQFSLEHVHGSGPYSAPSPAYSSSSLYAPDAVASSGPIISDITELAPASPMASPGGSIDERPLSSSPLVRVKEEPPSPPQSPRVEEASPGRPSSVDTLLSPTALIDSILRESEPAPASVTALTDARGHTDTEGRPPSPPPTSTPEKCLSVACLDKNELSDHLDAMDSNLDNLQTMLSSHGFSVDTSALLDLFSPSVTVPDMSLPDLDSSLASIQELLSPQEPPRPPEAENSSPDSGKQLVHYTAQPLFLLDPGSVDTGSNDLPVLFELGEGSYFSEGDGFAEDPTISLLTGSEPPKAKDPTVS
Chain of ELF4 (Q99607 whole entry): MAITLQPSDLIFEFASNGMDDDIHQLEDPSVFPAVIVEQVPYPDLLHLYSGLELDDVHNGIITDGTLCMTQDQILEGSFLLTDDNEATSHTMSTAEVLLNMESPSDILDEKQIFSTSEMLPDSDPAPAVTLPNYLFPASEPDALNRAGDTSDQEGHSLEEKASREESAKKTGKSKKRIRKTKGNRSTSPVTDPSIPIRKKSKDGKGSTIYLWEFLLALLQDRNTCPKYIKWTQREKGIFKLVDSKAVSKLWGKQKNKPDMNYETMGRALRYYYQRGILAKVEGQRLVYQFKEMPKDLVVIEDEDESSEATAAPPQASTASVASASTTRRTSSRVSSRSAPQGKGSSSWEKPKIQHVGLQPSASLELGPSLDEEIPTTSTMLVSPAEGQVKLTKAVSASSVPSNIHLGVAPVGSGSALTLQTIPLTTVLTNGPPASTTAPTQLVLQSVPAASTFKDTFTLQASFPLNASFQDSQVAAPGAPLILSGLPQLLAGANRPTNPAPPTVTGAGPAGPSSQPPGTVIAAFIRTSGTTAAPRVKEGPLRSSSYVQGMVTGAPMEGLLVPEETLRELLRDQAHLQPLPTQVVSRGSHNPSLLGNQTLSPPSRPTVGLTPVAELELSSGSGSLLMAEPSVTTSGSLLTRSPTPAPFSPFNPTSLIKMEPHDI
Chain of ETV1 (P50549 whole entry): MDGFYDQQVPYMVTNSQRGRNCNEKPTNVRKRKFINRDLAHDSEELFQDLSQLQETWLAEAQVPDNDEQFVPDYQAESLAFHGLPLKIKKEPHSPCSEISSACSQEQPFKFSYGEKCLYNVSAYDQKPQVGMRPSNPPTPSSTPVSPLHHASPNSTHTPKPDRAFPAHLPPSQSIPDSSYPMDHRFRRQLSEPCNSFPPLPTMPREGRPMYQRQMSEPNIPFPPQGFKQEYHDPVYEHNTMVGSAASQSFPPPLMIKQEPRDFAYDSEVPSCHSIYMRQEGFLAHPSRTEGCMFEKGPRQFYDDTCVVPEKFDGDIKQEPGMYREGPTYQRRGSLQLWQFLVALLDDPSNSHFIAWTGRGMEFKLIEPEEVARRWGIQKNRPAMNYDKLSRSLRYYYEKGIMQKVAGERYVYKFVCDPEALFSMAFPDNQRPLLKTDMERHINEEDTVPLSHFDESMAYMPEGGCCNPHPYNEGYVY

Regarding GAATCC, the binding signal with FLI1 was 1.15 fold enrichment (6-mer frequency, TF over GST control); with ELK1, 1.09 fold enrichment (6-mer frequency, TF over GST control); with GABPA it was 1.08 fold enrichment (6-mer frequency, TF over GST control); in the test with ERG it was 1.18 fold enrichment (6-mer frequency, TF over GST control); in the test with ELF1 it was 1.13 fold enrichment (6-mer frequency, TF over GST control); with EHF, 1.14 fold enrichment (6-mer frequency, TF over GST control). Also, the binding signal was 1.14 fold enrichment (6-mer frequency, TF over GST control) in the test with SPI1; 1.11 fold enrichment (6-mer frequency, TF over GST control) with SPIB; 1.08 fold enrichment (6-mer frequency, TF over GST control) with ELK3; 1.13 fold enrichment (6-mer frequency, TF over GST control) with FEV; 1.17 fold enrichment (6-mer frequency, TF over GST control) with ETV5; 1.21 fold enrichment (6-mer frequency, TF over GST control) with HSF1. The binding signal with SPIC is 1.1 fold enrichment (6-mer frequency, TF over GST control); in the test with ELF4, 1.12 fold enrichment (6-mer frequency, TF over GST control); in the test with ELK4, 1.19 fold enrichment (6-mer frequency, TF over GST control); with ETV2, 1.09 fold enrichment (6-mer frequency, TF over GST control); with ELF3, 1.02 fold enrichment (6-mer frequency, TF over GST control); with CRX it was 1.19 fold enrichment (6-mer frequency, TF over GST control). In the test with ETV1, the binding signal is 1.13 fold enrichment (6-mer frequency, TF over GST control).
